Rows were chosen to be rich in hits. Some 6.6% of all compounds tested hit in one or more screens of this group.
KB-V1 MDR tox: KB-V1 MDR subline cytotoxicity; KB-V1 MDR cells viability, CellTiter-Glo, 72 h; Potency, µM (series often up to 46.1 µM), usual class: cytotoxic; 400,000 tested, 3.4% active; note: % is set by controls: 0 for no effect and ±100 for the full control effect; nearly all actives have a fitted effect of over 60% in size
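KB-V1, DMEM (no phenol red) + 10% FBS; cpd pin-transferred, titration series; 72 h, 37 degrees C; CellTiter-Glo, luminescence. Data normalized, curve-fit.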
HT1080NT lethal: kills 2HG-producing HT-1080-NT fibrosarcoma cells. Potency, µM (titrated, usually from 46.1 µM), for the others: at the top dose activity, negative = less viability, most hits filed as cytotoxic. HT-1080-NT fibrosarcoma viability, CellTiter-Glo ATP luminescence, 48 h. 360,000 tested, 1.6% active;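 note: NT is the 2HG producing partner of a matched IDH1 knockdown line; 0% = DMSO-treated cells and -100% = media-only wells without cells; nearly all actives have a fitted effect of over 55% in size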
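Viability of the 2HG-overproducing fibrosarcoma line after 48 hours of compound exposure at 37 degrees C was determined by luminescence with CellTiter-Glo, and concentration-effect curves were then fitted and categorized.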
TGFb inhibitor: blocks TGF-b signaling; HepG2 CAGA-GFP TGF-b/SMAD3 reporter, GFP fluorescence, 18 h; TGF-beta stimulated, 500 pg/mL final; Potency, µM (doses to about 46.1 µM), for the others: top-dose activity, negative = inhibition, most hits filed as inhibitors; 410,000 tested, 1.2% active; note: % is set by controls: 0 for no effect and ±100 for the full control effect; nearly all actives have a fitted effect of over 65% in size
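Read-out: total well GFP (ex488/em500-530) summed from mean per-cell fluorescence. Cells: HEPG2 CAGA-GFP, 1% FBS DMEM, 18 h at 37 degrees C with 500 pg/mL final TGF-beta. Unstimulated wells served as the full-inhibition control; stimulated DMSO wells = 0%.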
HT1080 IDH1KD tx: kills HT-1080 cells with IDH1 knockdown. HT-1080 IDH1 knockdown viability, ATP luminescence, 48 h. Potency, µM (top dose mostly 46.1 µM), for inactives: at the top dose activity, negative = toxicity, most hits filed as cytotoxic. 360,000 tested, 2% active. AID 686971;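 note: 0% = DMSO wells and -100% = cell-free medium wells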
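IDH1KD HT-1080 cells, 750/well, RPMI + 5% FBS; compound pinned after 2 h settling; 48 h, 37 °C; CellTiter-Glo luminescence; % activity normalised to DMSO and no-cell wells; curves fitted, classed by r2 and efficacy.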
KB-3-1 tox: kills parental KB-3-1 adenocarcinoma cells | KB-3-1 viability, CellTiter-Glo ATP luminescence, 72 h | Potency, µM (highest dose often 46.1 µM), most hits filed as cytotoxic | 400,000 tested, 1.4% active; note: % is set by controls: 0 for no effect and ±100 for the full control effect; nearly all actives have a fitted effect of over 60% in size
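Screening of KB-3-1 cells (DMEM, 10% FBS, phenol-red free) ran from lowest to highest compound concentration; after 72 h at 37 °C viability was read luminescently and curves fitted.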
HepG2 viability: HepG2 cytotoxicity, counter-screen for TGF-b inhibitors. HepG2 CAGA-GFP viability, ATP luminescence, 18 h. Potency, µM (series often up to 46.1 µM), inactives show top-dose activity change, negative = cytotoxicity, hits mostly cytotoxic. 410,000 tested, 0.76% active
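CellTiter-Glo luminescence gave cytotoxicity after 18 hours at 37 degrees C. The cells were HepG2 CAGA-GFP in 1% FBS DMEM, stimulated with 500 pg/mL TGF-beta after compound addition. %Activity was normalised to no-cell wells (complete cell-killing) and DMSO (no toxicity), and curves were fitted and classified.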
Numbers without * were called inactive; i = inactive; ? = inconclusive; nt = no result shown; ! = repeats disagree. Calls come from the whole dose curve; as a rule, active = well fitted curve in the direction sought with a large enough effect; inconclusive = small, poorly fitted or top-dose-only effect, or another doubt; inactive = no such curve, though single readings can be large; an effect the other way counts as inactive or inconclusive. Potency is the fitted concentration of half-maximal effect.

SMILES	KB-V1 MDR tox	HT1080NT lethal	TGFb inhibitor	HT1080 IDH1KD tx	KB-3-1 tox	HepG2 viability
COc1ccc(CN(C)C(=O)c2ccc(OCC(=O)Nc3cccc(C(F)(F)F)c3)c(OC)c2)c(OC)c1	?	?	?	-25.2%	?	-3.4%
CCCCC[n+]1cccc2c3ccccc3ccc21	i	?	?	9.2µM*	?	-8.1%
CC1CN(S(=O)(=O)c2cc(C(=O)N(C)Cc3cccs3)ccc2Cl)CC(C)O1 (stereo not drawn)	10.3µM*	0.4%	-15.9%	1.9%	i	-1.4%
NC(=O)C1CCN(c2ncc(-c3cccc(N4CCCC4)c3)s2)CC1	?	nt	nt	nt	i	nt
N#Cc1nc(-c2cccs2)oc1NCc1ccc2c(c1)OCO2	i	-22.4%	-0.7%	-26.1%	i	7.94µM*
COc1ccc(OC)c(S(=O)(=O)NCCc2sc(-c3cccnc3)nc2C)c1	?	nt	19.5%	nt	i	-4.1%
Cc1ccc(-n2c(-c3ccccc3)c[n+]3c2CCC3)cc1	?	?	-23.8%	5.8µM*	3.66µM*	-13.6%
CNCCC=C1c2ccccc2C=Cc2ccccc21	?	20.6µM*	-1.5%	14.6µM*	i	-25.0%
CC(C)Cn1c(=O)c(C(=O)Nc2cnccn2)c(O)c2ccccc21	i	0.7%	9.4%	5.4%	i	-12.2%
CC1CN(c2nc3c(c(=O)n(Cc4ccc(Cl)cc4)c(=O)n3C)n2C)CC(C)O1 (stereo not drawn)	23.1µM*	-5.4%	8.1%	-16.6%	?	-7.4%
Cc1onc(-c2ccccc2)c1C(=O)NNC(=S)NC(=O)c1ccc(Br)cc1	?	?	0.0%	?	i	-34.1%
COc1cc(OC)cc(C(=O)Nc2ccc(N3CCN(C(=O)c4cccs4)CC3)cc2)c1	8.2µM*	?	?	-19.6%	7.31µM*	-22.5%
Cc1ccc2nc(SCC(=O)c3ccc4c(c3)OCO4)[nH]c2c1	i	3.0%	-30.0%	0.0%	i	2.8%
CC1CCC(C(C)C)C(OC(=O)CSc2nc(N)cc(=O)[nH]2)C1 (stereo not drawn)	i	-1.8%	-12.2%	-2.9%	i	-24.9%
Cc1ccc(-n2c(-c3ccc(Cl)cc3)c[n+]3c2CCC3)cc1	i	?	-21.0%	?	4.61µM*	-37.1%
O=C(NN=Cc1ccc(Cl)cc1Cl)C1CC1	14.6µM*	17.2%	-13.9%	?	i	-4.9%
O=C(CSc1nc2ccccc2c(=O)n1CCCN1CCOCC1)NCCc1ccccc1	i	-4.9%	1.7%	0.0%	i	2.5%
CCOc1c(OC)ccc2c3c(c(=O)oc12)CCCC3	8.2µM*	2.9%	22.5%	?	i	-19.5%
O=C(N/C(=C/c1ccc(Br)cc1)c1nc2ccccc2[nH]1)c1ccco1	i	-28.4%	1.7%	?	i	-22.2%
COC(=O)c1sccc1NS(=O)(=O)c1ccc(OC)cc1	18.4µM*	?	-28.1%	?	i	-9.2%
COc1ccc(C(N)c2csc(Nc3nncc4ccccc34)n2)cc1 (stereo not drawn)	?	?	12.6µM*	?	i	-65.6%
COc1ccc(CNc2nc(-c3ccc(OC)cc3)cc(C(F)(F)F)n2)cc1	i	nt	-29.5%	nt	i	-18.8%
Cn1nc(Cc2cccc3ccccc23)c(C#N)c1N	i	nt	3.9%	nt	i	1.4%
Cc1cc(O)cc(O)c1C=NCc1ccco1	i	?	20µM*	?	i	-69.3%
COc1ccccc1-c1ccc2c(c1)C(C)(Cc1cc(Cl)ccc1C(F)(F)F)C(=O)N2 (stereo not drawn)	20.6µM*	?	17.8µM*	?	?	-102.4%
SMILES	KB-V1 MDR tox	HT1080NT lethal	TGFb inhibitor	HT1080 IDH1KD tx	KB-3-1 tox	HepG2 viability
COc1ccc(Nc2nc(NCCO)nc(N3CCCC3)n2)cc1	i	nt	1.1%	nt	i	-1.9%
COc1ccc(C(=O)NCC(c2ccc3c(c2)OCO3)N2CCOCC2)cc1OC (stereo not drawn)	i	nt	39.2%	nt	i	-19.4%
CCOc1ccccc1CNC(=O)c1cc2oc3ccccc3c2n1C	?	-27.0%	3.1%	-28.9%	7.31µM*	-2.0%
Cc1nc2n(c(=O)c1CCN1CCC(c3noc4cc(F)ccc34)CC1)CCC[C@@H]2O	nt	nt	-0.1%	nt	nt	-11.7%
Cc1ccc(OC(C)C(=O)OCC(=O)Nc2sccc2C(N)=O)cc1 (stereo not drawn)	i	5.8%	-16.6%	4.7%	i	-20.8%
CC1CCN(C2=NC(=O)/C(=C/c3ccccc3F)S2)CC1	i	-4.3%	-14.3%	-21.4%	i	-28.8%
CS(=O)(=O)N(Cc1ccccc1)c1ccc(C(=O)Nc2ccc(Cl)cc2)cc1	?	nt	?	nt	?	-102.9%
COc1cccc(/C=N/Nc2nc3ccccc3[nH]2)c1O	?	?	3.16µM*	11.6µM*	5.8µM*	-76.4%
CC1(C)Cc2c(cnn2-c2ccccc2)C(=O)/C1=N\NC(=O)c1ccccc1N	i	?	-20.2%	7.3%	i	-4.6%
CC(C)[C@H](NC(N)=O)C(=O)Nc1cccc([N+](=O)[O-])c1	i	29.3%	0.631µM*	15.2%	i	14.0%
Cc1ccc(S(=O)(=O)N2CCCCC2CCNC(=O)C(=O)NCc2ccccc2C)cc1 (stereo not drawn)	9.2µM*	20.6µM*	?	16.4µM*	?	-20.9%
